The list is not random: actives were taken first. Their share in the collection is about 7.8%.
Marburg entry inh: qHTS for inhibitors of binding or entry into cells for Marburg Virus. Potency, µM (series often up to 37.8 µM), inactives show at the highest dose activity change, negative = inhibition, hits mostly inhibitors. Marburg virus pseudotyped entry inhibition, cell reporter. actives 1.8% (n = 300,000); calls by dose curve; tested in HEK293 cells; also: potency is read from the fitted curve at half-maximal effect; % is scaled to controls: 0 for no effect and ±100 for the full control effect
LASV entry inh: qHTS for Inhibitors of binding or entry into cells for Lassa Virus. actives 1.2% (n = 300,000). Lassa virus pseudotype entry inhibition, cell reporter. Potency, µM (series often up to 37.9 µM), for the others: at the top dose activity change, negative = inhibition, most hits filed as inhibitors. AID 540256, 2011; calls by dose curve; tested in HEK293 cells; also: potency is read from the fitted curve at half-maximal effect; % is scaled to controls: 0 for no effect and ±100 for the full control effect; nearly all actives have a fitted effect of over 50% in size
Vaccinia Venus: qHTS for Stage-Specific Inhibitors of Vaccinia Orthopoxvirus: Venus Reporter Primary qHTS | Vaccinia virus Venus reporter expression, fluorescence | Potency, µM (titrated, usually from 36.5 µM), without a hit: at the highest dose activity change, negative = inhibition, most hits filed as inhibitors | actives 0.46% (n = 330,000) | AID 720580, 2013; calls by dose curve; tested in A549 cells; also: potency is read from the fitted curve at half-maximal effect; % is scaled to controls: 0 for no effect and ±100 for the full control effect; nearly all actives have a fitted effect of over 30% in size
VACV mCherry inh: qHTS for Stage-Specific Inhibitors of Vaccinia Orthopoxvirus: mCherry Reporter Primary qHTS; Vaccinia virus mCherry reporter infection, fluorescence; Potency, µM (top dose mostly 36.5 µM), for the others: top-dose activity change, negative = inhibition, actives largely listed as inhibitors; actives 0.63% (n = 310,000); calls by dose curve; tested in A549 cells; also: potency is read from the fitted curve at half-maximal effect; % is scaled to controls: 0 for no effect and ±100 for the full control effect; nearly all actives have a fitted effect of over 35% in size
HCV inhibitor: qHTS Assay for Inhibitors of Hepatitis C Virus (HCV). Huh7.5.1 HCVcc-Cre infection, luciferase reporter, 44 h. Potency, µM (highest dose often 41.8 µM), inactives show at the highest dose activity change, negative = inhibition, most hits filed as inhibitors. actives 3.4% (n = 340,000); also: potency is read from the fitted curve at half-maximal effect; % is scaled to controls: 0 for no effect and ±100 for the full control effect
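Antiviral activity was scored by luciferase reporter output from cells infected with HCVcc-Cre (~0.5 moi) in presence of compound, 44 h infection period, cells seeded 1,000/well 4 h prior.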
HCMV antiviral: qHTS Assay for inhibitors of the human cytomegalovirus (HCMV); HFF cells, HCMV-luciferase reporter, 72 h; hits give low values; activity change, negative = inhibition, % at 57.5 µM; actives 4.5% (n = 410,000); AID 1259415, 2018; in the data active = activity change below about -60%; inconclusive = no clear call, values can overlap the other calls; inactive = above about -39%; also: % is scaled to controls: 0 for no effect and ±100 for the full control effect
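Screen run at 2 compound doses on HFFs infected with reporter HCMV, MOI 1 PFU/cell. Luciferase activity from cell lysates at 72 h post infection gave inhibition relative to buffer-only and Salinomycin wells.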
HCV inh confirm: qHTS Assay for Inhibitors of Hepatitis C Virus (HCV): Confirmation Assay for Cherry-picked Compounds | shares compounds with HCV inhibitor | HCVcc-Cre infectious virus cell assay, luciferase, inhibition | Potency, µM (highest dose often 41.8 µM), inactives show top-dose activity, negative = inhibition, usual class: inhibitors | actives 78% (n = 640) | AID 720575, 2013; also: potency is read from the fitted curve at half-maximal effect; nearly all actives have a fitted effect of over 80% in size
HCV cytotox: qHTS Assay for Inhibitors of Hepatitis C Virus (HCV): Cytotoxicity Counterscreen for Cherry-picked Compounds; shares compounds with HCV inhibitor; HCV host cell line cytotoxicity counterscreen; Potency, µM (highest dose often 41.8 µM), without a hit: at the top dose activity change, negative = cytotoxicity, actives largely listed as inhibitors; actives 22% (n = 640); AID 720576, 2013;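 also: potency is read from the fitted curve at half-maximal effect; 44 h compound exposure; % is scaled to controls: 0 for no effect and ±100 for the full control effect; nearly all actives have a fitted effect of over 55% in size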
The depositor's hits bear a star; i = inactive; ? = inconclusive; . = no result given; [ ] = remark or other dose. Unless noted, calls follow the shape of the dose curve; as a rule, active = well fitted curve in the direction sought with a large enough effect; inconclusive = small, poorly fitted or top-dose-only effect, or another doubt; inactive = no such curve, though single readings can be large; an effect the other way counts as inactive or inconclusive.

SMILES | Marburg entry inh | LASV entry inh | Vaccinia Venus | VACV mCherry inh | HCV inhibitor | HCMV antiviral | HCV inh confirm | HCV cytotox
CCOC(=O)C1=C(CC)Nc2ccccc2N=C1NC(=O)c1oc2ccccc2c1C | ? | ? | -5.8% | -16.3% | ? | 68.8 | 12.5µM* | 1.8%
COc1ccc2c(c1)sc1ncc(C(=O)NCc3cccc(Cl)c3)c(=O)n12 | -10.5%[46.1 µM] | . | -9.1% | 2.8% | . | 5.8 | . | .
O=C(Nc1ccc2c(c1)Cc1ccccc1-2)c1cccnc1 | -2.8% | ? | . | . | 6.31µM* | 29.3 | -21.5% | -22.9%
COc1cccc(N(C(=O)c2snc(C(N)=O)c2N)C(C(=O)NCc2ccccc2)c2ccc(O)cc2)c1 (stereo not drawn) | -9.5%[46.1 µM] | ? | 1.5% | -9.6% | ? | -33.3 | . | .
CCN1/C(=C\C(=S)Nc2ccccc2)Sc2ccccc21 | ? | ? | -28.4% | -25.9% | 6.31µM* | -60.9* | 14.1µM* | ?
CCC(Sc1nc(-c2ccccc2F)nc2c1Cc1c(CO)cnc(C)c1O2)C(=O)Nc1cc(C)ccc1C (stereo not drawn) | . | 12.3%[46.1 µM] | -7.4% | -1.4% | . | 6.7 | . | .
O=C(Nc1ccc(S(=O)(=O)Nc2ccccc2)cc1)c1ccc(CN2CCOCC2)cc1 | . | . | . | . | 2.24µM* | -89.8* | 1.77µM* | -92.9%
Cc1cccc(-c2nc(C#N)c(N3CCC(C)CC3)o2)c1 | -6.2%[46.1 µM] | 18.8%[46.1 µM] | -3.3% | -8.3% | 4.6% | -39.2 | . | .
O=C(Nc1ccc(CN2CCS(=O)(=O)CC2)cc1)c1ccc(C(F)(F)F)cc1 | ? | -28.7% | -14.5% | -26.3% | 5.62µM* | -60.9* | 4.99µM* | 12.5µM*
O=C(Nc1ccc(Cl)c(Cl)c1)Nc1nnc(CC2=CCCCC2)s1 | . | . | . | . | 2.82µM* | ? | 7.05µM* | 7.91µM*
Clc1ccc(-c2nc(NCCN3CCOCC3)c3ccccc3n2)cc1 | ? | 3.9% | . | . | ? | 35.3 | . | .
CC(C)(C)Nc1nc(Cl)nc(NC(C)(C)C)n1 | ? | 2.2% | -17.2% | -7.1% | -3.1% | 155.2 | . | .
COc1ccc(N2CCN(CCCNC(=O)C3CCC(CNc4nc(=S)[nH]c5ccccc45)CC3)CC2)cc1 (stereo not drawn) | ? | ? | -9.4% | -5.4% | 2.51µM* | 14.2 | 6.28µM* | 22.3µM*
CNc1ccc(Br)cc(C(=O)/C=C/c2cc(OC)ccc2OC)c1=O | ? | ? | . | . | 5.01µM* | -101.9* | ? | -27.4%
CCCCCNC1=CC(=O)CC(c2ccccc2)C1 (stereo not drawn) | -21.8% | -22.2% | ? | . | -12.9% | 20.2 | . | .
COc1cc(C)ccc1N(CCCN1C(=O)c2cccc3cccc(c23)C1=O)C(=O)c1cccs1 | ? | ? | -21.0% | -26.5% | 5.62µM* | ? | 12.5µM* | 36.5%
CCCCn1c(=N)n(CC(O)COc2cccc(C)c2)c2ccccc21 (stereo not drawn) | ? | ? | . | . | 8.91µM* | -63.1* | 14.1µM* | ?
CCN1C(=O)/C(=C\c2cccs2)C(C(=O)OC)=C1C | -7.0% | 4.7% | -7.7% | . | 3.98µM* | 4.8 | ? | ?
COc1cccc(/C=N/Nc2ccc(S(=O)(=O)O)cc2)c1O | 6.1% | -1.2% | . | . | 2.2% | 35.1 | . | .
O=S(=O)(Nc1ccc(-c2ccc(NS(=O)(=O)c3ccccc3)cc2)cc1)c1ccccc1 | -2.6%[46.1 µM] | ? | ? | -17.2% | 3.16µM* | -11.2 | 12.5µM* | 2.1%
O=C(Oc1ccc(NC2=C(Cl)C(=O)c3ccccc3C2=O)cc1)c1ccc([N+](=O)[O-])cc1 | 0.6% | . | . | . | ? | . | . | .
Cc1ccc(NC(=O)CSc2nc(=O)n(Cc3ccco3)c3c2CCC3)cc1F | . | 4.7%[46.1 µM] | -17.9% | -22.1% | . | -25.1 | . | .
Cc1cc(Cl)ccc1NC(=O)NC1CCN(S(=O)(=O)c2ccc(F)cc2)CC1 | -25.8%[46.1 µM] | ? | -24.8% | ? | 4.47µM* | -22.5 | 11.2µM* | 21.9%

Screens: PubChem, National Center for Advancing Translational Sciences (NCATS)
